Read-out in assay [1]: C-C motif chemokine 2 (Homo sapiens) (UniProt P13500)
The experiment in a line: BSK_KF3CT_MCP1: BioMAP Diversity Plus: KF3CT Assay for Monocyte Chemoattractant Protein 1 (MCP1/CCL2) Biomarker Activity (AID 2283073). To be noted: primary human keratinocytes with fibroblasts; actives raise or lower the signal. The essentials: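 Human keratinocyte plus foreskin fibroblast primary co-culture exposed to chemical for 24 h. MCP-1 levels measured by ELISA. Bidirectional curve fitting relative to DMSO negative control as baseline.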

Read-out in assay [2]: Matrix Metallopeptidase 9 (MMP9), MMP9 (gene 4318)
Nature of the assay: BSK_KF3CT_MMP9: BioMAP Diversity Plus: KF3CT Assay for Matrix Metallopeptidase 9 (MMP9) Biomarker Activity (AID 2283074). Particulars: primary human keratinocytes with fibroblasts; actives raise or lower the signal. An outline of the steps:
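MMP-9 quantified by ELISA after 24 h chemical treatment of primary human skin keratinocyte/fibroblast co-cultures; gain or loss fitted against DMSO, with parallel SRB staining (0.1% SRB, 560 nm) for overt cytotoxicity.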

Read-out in assay [3]: urokinase plasminogen activator (uPA), PLAU (gene 5328)
Nature of the assay: BSK_KF3CT_uPA: BioMAP Diversity Plus: KF3CT Assay for urokinase plasminogen activator (uPA) Biomarker Activity (AID 2283075). To be noted: primary human keratinocytes with fibroblasts; actives raise or lower the signal. An outline of the steps: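 ELISA read-out of uPA 24 h after dosing human skin keratinocytes co-cultured with foreskin fibroblasts. Signal change fitted both ways relative to DMSO; sulforhodamine B on parallel cultures marks overt cytotoxicity.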

Read-out in assay [4]: CD40, CD40 (gene 958)
The experiment in a line: BSK_LPS_CD40: BioMAP Diversity Plus: LPS Assay for CD40 Biomarker Activity (AID 2283076). Particulars: primary human HUVEC with PBMC; actives raise or lower the signal. The essentials:
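Primary human umbilical vein endothelial cells co-cultured with peripheral blood mononuclear cells, LPS-stimulated, were dosed with chemical and read 24 h later. CD40 levels were measured by ELISA and fitted bidirectionally against DMSO as negative control and baseline.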

Read-out in assay [5]: E-selectin (Homo sapiens) (UniProt P16581)
The experiment in a line: BSK_LPS_Eselectin: BioMAP Diversity Plus: LPS Assay for Eselectin Biomarker Activity (AID 2283077). Particulars: primary human HUVEC with PBMC; actives raise or lower the signal. The essentials:
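Human umbilical vein endothelial cells co-cultured with peripheral blood mononuclear cells under LPS stimulation; E-selectin measured by ELISA 24 h after chemical dosing. Activity fitted bidirectionally against DMSO as negative control and baseline.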

Read-out in assay [6]: Interleukin-8 (IL8), CXCL8 (gene 3576)
The experiment in a line: BSK_LPS_IL8: BioMAP Diversity Plus: LPS Assay for Interleukin-8 (IL8) Biomarker Activity (AID 2283078). Particulars: primary human HUVEC with PBMC; actives raise or lower the signal. An outline of the steps:
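Human umbilical vein endothelial cells co-cultured with PBMC were stimulated with LPS; IL-8 levels were measured by ELISA 24 h after chemical dosing. Activity was fitted bidirectionally against DMSO as negative control and baseline.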

Assay [7] is described as follows: BSK_LPS_SRB: Viability Assessment in the BioMAP Diversity Plus: LPS Assay (AID 2283079).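 Note: total protein by sulforhodamine B absorbance as a cytotoxicity measure; measured one day after compound addition; fitted in both directions against DMSO so loss or gain of signal counts.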 Particulars: primary human HUVEC with PBMC. An outline of the steps:
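Human umbilical vein endothelial cells co-cultured with PBMC (LPS system) were dosed for 24 h. Total protein was stained with 0.1% sulforhodamine B after 10% TCA fixation, read at 560 nm, and fitted bidirectionally against DMSO baseline.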

Read-out in assay [8]: Interleukin-1 alpha (IL1a), IL1A (gene 3552)
Nature of the assay: BSK_LPS_IL1a: BioMAP Diversity Plus: LPS Assay for Interleukin-1 alpha (IL1a) Biomarker Activity (AID 2283080). Particulars: primary human HUVEC with PBMC; actives raise or lower the signal. The essentials: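 Human umbilical vein endothelial cells co-cultured with peripheral blood mononuclear cells were LPS-stimulated and exposed to test chemicals for 24 h. IL-1 alpha was quantified by ELISA, with bidirectional curve fitting against DMSO as the negative control and baseline.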

Read-out in assay [9]: Monocyte Chemoattractant Protein-1 (MCP1), CCL2 (gene 6347)
The experiment in a line: BSK_LPS_MCP1: BioMAP Diversity Plus: LPS Assay for Monocyte Chemoattractant Protein-1 (MCP1) Biomarker Activity (AID 2283081). To be noted: primary human HUVEC with PBMC; actives raise or lower the signal. An outline of the steps:
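HUVEC plus PBMC co-culture (human primary cells, LPS system) exposed to test chemical for 24 h; MCP-1 measured by ELISA. Bidirectional curve fitting against DMSO baseline; parallel SRB total-protein staining flags overt cytotoxicity.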

The nature of assay [10]: BSK_LPS_PGE2: BioMAP Diversity Plus: LPS Assay for Prostaglandin E2 (PGE2) Biomarker Activity (AID 2283082).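 For AC50: secreted prostaglandin E2 measured by ELISA in LPS-stimulated co-culture.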 To be noted: primary human HUVEC with PBMC; actives raise or lower the signal. The essentials: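 ELISA read-out of PGE2 from human umbilical vein endothelial cells co-cultured with peripheral blood mononuclear cells under LPS, 24 h post-dose. Gain or loss of signal scored relative to DMSO baseline.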

Read-out in assay [11]: Macrophage colony-stimulating factor (MCSF), CSF1 (gene 1435)
The experiment in a line: BSK_LPS_MCSF: BioMAP Diversity Plus: LPS Assay for Macrophage colony-stimulating factor (MCSF) Biomarker Activity (AID 2283083). To be noted: primary human HUVEC with PBMC; actives raise or lower the signal. An outline of the steps:
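Human umbilical vein endothelial cells co-cultured with peripheral blood mononuclear cells were exposed to compound for 24 h. M-CSF levels were measured by ELISA, and bidirectional curve fitting used DMSO as the negative control and baseline.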

Read-out in assay [12]: Tissue Factor, F3 (gene 2152)
The experiment in a line: BSK_LPS_TissueFactor: BioMAP Diversity Plus: LPS Assay for Tissue Factor Biomarker Activity (AID 2283084). Particulars: primary human HUVEC with PBMC; actives raise or lower the signal. An outline of the steps:
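Human umbilical vein endothelial cells co-cultured with peripheral blood mononuclear cells were dosed and stimulated with LPS. Cell-surface CD142 was quantified by ELISA at 24 h. Activity was fitted bidirectionally against DMSO baseline.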

Read-out in assay [13]: Vascular cell adhesion molecule 1 (VCAM1), VCAM1 (gene 7412)
Nature of the assay: BSK_LPS_VCAM1: BioMAP Diversity Plus: LPS Assay for Vascular cell adhesion molecule 1 (VCAM1) Biomarker Activity (AID 2283086). To be noted: primary human HUVEC with PBMC; actives raise or lower the signal. The essentials:
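ELISA read-out of VCAM-1 at 24 h post-dosing in an LPS-driven HUVEC/PBMC primary human co-culture; gain or loss of signal fitted bidirectionally against DMSO baseline. Cytotoxicity tracked in parallel cultures by SRB total-protein staining.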

Read-out in a further assay: CD38, CD38 (gene 952)
Nature of the assay: BSK_SAg_CD38: BioMAP Diversity Plus: SAg Assay for CD38 Biomarker Activity (AID 2283087). To be noted: primary human HUVEC with PBMC; actives raise or lower the signal. An outline of the steps: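 Measures CD38 on a human endothelial/PBMC co-culture driven by SEB and TSST-1, 24 h after compound exposure, using ELISA with fluorescence detection; DMSO defines baseline for bidirectional curve fitting.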

Read-out in assay [14]: CD40, CD40 (gene 958)
Nature of the assay: BSK_SAg_CD40: BioMAP Diversity Plus: SAg Assay for CD40 Biomarker Activity (AID 2283088). To be noted: primary human HUVEC with PBMC; actives raise or lower the signal. An outline of the steps:
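Human umbilical vein endothelial cells co-cultured with PBMC; CD40 levels measured by ELISA with fluorescence read-out 24 h after chemical dosing. Gain or loss of signal fitted bidirectionally against DMSO baseline.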

Read-out in the next assay: CD69, CD69 (gene 969)
Nature of the assay: BSK_SAg_CD69: BioMAP Diversity Plus: SAg Assay for CD69 Biomarker Activity (AID 2283089). To be noted: primary human HUVEC with PBMC; actives raise or lower the signal. The essentials: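 Primary human vascular co-culture (umbilical vein endothelium with peripheral blood mononuclear cells) exposed to test chemical for 24 h. CD69 levels quantified by fluorescence ELISA; DMSO served as negative control for bidirectional fitting.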

Read-out in assay [15]: Monocyte Chemoattractant Protein-1 (MCP1), CCL2 (gene 6347)
The experiment in a line: BSK_SAg_MCP1: BioMAP Diversity Plus: SAg Assay for Monocyte Chemoattractant Protein-1 (MCP1) Biomarker Activity (AID 2283090). To be noted: primary human HUVEC with PBMC; actives raise or lower the signal. An outline of the steps:
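Values derive from bidirectional fitting of ELISA-measured MCP1 against DMSO controls. Readings were taken 24 h after dosing human vascular endothelial cells co-cultured with peripheral blood mononuclear cells under superantigen stimulation.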

Read-out in assay [16]: E-selectin (Homo sapiens) (UniProt P16581)
The experiment in a line: BSK_SAg_Eselectin: BioMAP Diversity Plus: SAg Assay for Eselectin Biomarker Activity (AID 2283091). To be noted: primary human HUVEC with PBMC; actives raise or lower the signal. The essentials:
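HUVEC co-cultured with PBMC, compound dosed then read at 24 h; E-selectin measured by ELISA. Activity fitted bidirectionally against DMSO as negative control and baseline.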

Read-out in assay [17]: Monokine induced gamma interferon (MIG), CXCL9 (gene 4283)
The experiment in a line: BSK_SAg_MIG: BioMAP Diversity Plus: SAg Assay for Monokine induced gamma interferon (MIG) Biomarker Activity (AID 2283092). To be noted: primary human HUVEC with PBMC; actives raise or lower the signal. The essentials:
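Endothelial cells and PBMC were co-cultured, exposed to test chemicals, and sampled 24 h later. MIG was measured by ELISA, and responses were fitted in both directions relative to DMSO.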

Read-out in assay [18]: Tumor necrosis factor (Homo sapiens) (UniProt P01375)
Nature of the assay: BSK_LPS_TNFa: BioMAP Diversity Plus: LPS Assay for Tumour Necrosis Factor alpha (TNFa) Biomarker Activity (AID 2283085). Particulars: primary human HUVEC with PBMC; actives raise or lower the signal. An outline of the steps: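 HUVEC/PBMC co-culture, LPS-stimulated; 24 h post-dose; TNFa by ELISA; gain or loss of signal fitted bidirectionally vs DMSO baseline.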

The values that follow come from PubChem BioAssay (EPA / NIEHS).

Structures are written as SMILES. Calls of active or inactive are those of the source. Rule for the calls: active = hit-call score of the fitted dose curve at least 0.9, where 1 is the maximum; inactive = score below 0.9.

Sequence of E-selectin (Homo sapiens) (P16581 whole entry, looked up): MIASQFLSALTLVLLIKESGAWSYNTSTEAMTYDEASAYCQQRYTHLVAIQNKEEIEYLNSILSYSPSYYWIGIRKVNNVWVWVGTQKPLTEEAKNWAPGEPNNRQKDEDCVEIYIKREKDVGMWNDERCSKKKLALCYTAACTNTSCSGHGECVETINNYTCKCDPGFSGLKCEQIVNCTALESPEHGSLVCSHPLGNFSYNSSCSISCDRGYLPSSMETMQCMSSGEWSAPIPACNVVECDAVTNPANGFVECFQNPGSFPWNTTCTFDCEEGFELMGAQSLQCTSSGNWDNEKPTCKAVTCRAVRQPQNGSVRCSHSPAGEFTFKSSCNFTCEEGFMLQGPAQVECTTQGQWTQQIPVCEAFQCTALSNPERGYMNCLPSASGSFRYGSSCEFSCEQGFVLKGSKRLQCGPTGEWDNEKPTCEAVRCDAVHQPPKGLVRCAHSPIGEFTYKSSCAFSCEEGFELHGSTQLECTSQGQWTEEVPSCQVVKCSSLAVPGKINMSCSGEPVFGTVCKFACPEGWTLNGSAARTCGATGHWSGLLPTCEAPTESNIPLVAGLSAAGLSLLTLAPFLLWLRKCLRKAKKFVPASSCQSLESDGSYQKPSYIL
Sequence of Tumor necrosis factor (Homo sapiens) (P01375 whole entry, looked up): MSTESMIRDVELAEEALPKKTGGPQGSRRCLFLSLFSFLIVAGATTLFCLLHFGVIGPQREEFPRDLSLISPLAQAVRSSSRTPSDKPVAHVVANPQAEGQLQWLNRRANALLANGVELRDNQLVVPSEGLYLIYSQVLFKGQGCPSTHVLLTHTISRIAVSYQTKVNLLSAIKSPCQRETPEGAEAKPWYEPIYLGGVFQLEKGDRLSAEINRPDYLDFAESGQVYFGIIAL

As to `CCCOC(=O)c1ccc(O)cc1`, the outcome in [1] was “inactive”; in assay [2], “inactive”; in [3], “inactive”; with CD40, CD40 (gene 958) [4], “inactive”; in assay [5], “inactive”; in assay [6], “inactive”. The result in assay [7], in assay [8], in assay [9], in assay [11], in assay [12] and in assay [13] was inactive. For the same compound, the outcome with CD38, CD38 (gene 952) was “inactive”; with CD40, CD40 (gene 958) [14], “inactive”; with CD69, CD69 (gene 969), “inactive”; in assay [15], “inactive”; in assay [16], “inactive”; in [17], “inactive”. For the same compound, the half-maximal activity concentration (AC50) in assay [10] is 9.7 µM (active).
With `c1ccc2cc3c(ccc4ccccc43)cc2c1`, the outcome is “inactive” in assay [1]; “inactive” in assay [2]; “inactive” in assay [3]; “inactive” with CD40, CD40 (gene 958) [4]; “inactive” in [5]; “inactive” in [6]. Further, the outcome in assay [7], in assay [8], in [9], in [10], in [11] and in [13] was inactive. In addition, the outcome with CD38, CD38 (gene 952) was “inactive”; in the assay with CD40, CD40 (gene 958) [14], “inactive”; with CD69, CD69 (gene 969), “inactive”; in assay [15] it was “inactive”; in assay [16], “inactive”; in assay [17], “inactive”. Moreover, the AC50 in assay [12] was 0.587 µM (active).
Take `c1ccc2c(c1)ccc1ccccc12`: the outcome in [1] is “inactive”; in assay [2] it was “inactive”; in assay [3] it was “inactive”; with CD40, CD40 (gene 958) [4], “inactive”; in assay [5], “inactive”; in [6], “inactive”. Besides, the outcome in assay [7], in assay [8], in [9], in assay [10], in assay [11] and in assay [12] was inactive. The outcome in [18] was “inactive”; in assay [13], “inactive”; in the assay with CD38, CD38 (gene 952) it was “inactive”; with CD40, CD40 (gene 958) [14], “inactive”; in the assay with CD69, CD69 (gene 969) it was “inactive”; in [15], “inactive”. In addition, the result in assay [16] and in [17] was inactive.
